# Source: PubChem BioAssay AID463173 (ICCB-Longwood Screening Facility, Harvard Medical School, 2010)
# Out of some 52,000 compounds screened, about 4,300 (8.3%) were called active. What follows is part of a selection rich in actives, with near analogues and random picks from the rest. A number with no mark means an inactive call. Rule as the data show it: active = survival mostly below about 52% (no sharp cut-off); inactive = mostly above about 56%.
# Tested on: DeltatarO mutant
# Test: S. aureus survival, RN4220 and DeltatarO strains – OD600, teichoic acid synthesis inhibitors, primary screen (AID 463173)
# Settings: S. aureus RN4220 wild type/DeltatarO growth, OD600, 18 h, active compounds read low, screened at 18.75 µg/mL (by protocol)
row,SMILES,survival
1,CCOC(=O)c1ccc(NC(=O)Cn2cc(C(=O)c3cccs3)c3ccccc32)cc1,62%
2,CCOc1ccccc1NC(=O)c1cc(=O)c2ccc(C)cc2o1,44% (active)
3,Cc1ccccc1NC(=O)CSC1=Nc2ccccc2C2=NC(CCC(=O)NCc3ccccc3)C(=O)N12 (centres undefined),89%
4,COc1ccc(NC(=O)c2sc3nc(C(F)(F)F)cc(C)c3c2N)cc1OC,140%
5,Cc1ccc(-c2cc(C(F)F)n3ncc(C(=O)NCC4CCCO4)c3n2)cc1 (centres undefined),87%
6,COC(=O)c1c(NC(=O)COc2cccc(C(F)(F)F)c2)sc2c1CCCC2,49%
7,COc1ccc2cc(-c3nc(Cl)c4c5c(sc4n3)CC(C)CC5)c(=O)oc2c1 (centres undefined),77% (active)
8,Cc1cc(C)cc(NC(=O)CSc2cc(C)[nH]c(=O)n2)c1,90%
9,Cc1ccc(Cl)cc1NC(=O)CSCc1cnn(-c2ccccc2)c1-n1cccc1,70%
10,COc1cccc(C(=O)N(Cc2ccc(N(C)C)cc2)Cc2ccco2)c1,69%
11,O=C(CSc1ncc2c(n1)-c1cc(Cl)ccc1N(Cc1ccccc1)S2(=O)=O)NCCc1ccccc1,89%
12,CCn1cnc2cc(NCc3ccc(N(C)C)cc3)ccc21,72%
13,COc1ccc2oc(=O)c(C(=O)NCCc3c(C)[nH]c4ccc(C)cc34)cc2c1,40% (active)
14,Cc1ccc(Nc2c(-c3ccc(C)cc3)nc3c(C)cccn23)cc1,9% (active)
15,Cn1c(=O)[nH]c(=O)c2c1nc(NCCO)n2CC(O)COc1ccccc1 (centres undefined),165%
16,CC(=O)Nc1sc2c(c1C(N)=O)CCCC2,80%
17,Cc1ccc(OCC(=O)Nc2c(Cl)ccc3nsnc23)cc1C,71%
18,NC(=O)CSc1ncc2c(n1)-c1ccccc1N(Cc1ccccc1)S2(=O)=O,89%
19,COc1ccc(C2C=C(c3ccccc3)Nc3nc(NS(=O)(=O)c4ccc(Cl)cc4)nn32)cc1 (centres undefined),3% (active)
20,COC(=O)CCN(C(=O)c1c(C)oc2ncnc(N3CCOCC3)c12)c1ccccc1,8% (active)
21,O=C(COc1ccccc1[N+](=O)[O-])N1CCC(c2nc3ccccc3o2)CC1,79%
22,Cc1nc(S(=O)(=O)N2CCN(c3ccccc3F)CC2)cn1C,117%
23,CC(=O)Nc1nonc1-c1nnc(SCC(=O)Nc2ccc(C)c(Cl)c2)n1C,60% (active)
24,COc1ccc(CNC(=O)c2ccc(N3CCCC3)c(NC(=O)NCc3ccc(F)cc3)c2)cc1,93%
25,O=C(Nc1cccc(C(F)(F)F)c1)Nc1nnc(N2CCCCC2)s1,82%
26,CCc1ccc(C(=O)c2cn(CC(=O)Nc3ccc(Cl)cc3)c3cc4c(cc3c2=O)OCO4)cc1,146%

row,SMILES,survival
1,Nc1cccc(C(=O)NC23CC4CC(CC(C4)C2)C3)c1,95%
2,O=C(Nc1nc2n(n1)C(c1ccc(F)cc1)C=C(c1ccc(Cl)cc1)N2)c1ccc([N+](=O)[O-])cc1 (centres undefined),64%
3,Cc1cc(C(F)(F)F)nn1-c1nc(-c2ccccc2)cc(C(F)(F)F)n1,17% (active)
4,Cc1ccc(Cn2c(C(=O)O)c(CNCc3ccccc3Cl)c3ccc(C)cc32)cc1,58%
5,O=C(NC1CCCCC1)c1cc2c(Cl)nc3ccccc3c2s1,80%
6,Cc1cccc(C)c1Nc1c(-c2ccccc2Cl)nc2cnccn12,97%
7,CC(NC(=O)C1CCN(C(=O)N2CCOc3ccc(Cl)cc32)CC1)c1ccccc1 (centres undefined),50%
8,Cc1ccc(-c2cc(C(F)(F)F)c(C#N)c(SCC(=O)Nc3ccccc3)n2)cc1,53% (active)
9,Fc1ccccc1N1CCN(c2nnc(C(F)(F)F)c3nnn(Cc4ccccc4)c23)CC1,78%
10,Cc1ccc(OCC(=O)Nc2ccc(S(=O)(=O)Nc3ncccn3)cc2)c(C(C)(C)C)c1,47% (active)
11,Cc1cc(S(=O)(=O)n2ccnc2C(C)C)cc([N+](=O)[O-])c1C,57%
12,Cc1cccc(NC(=O)c2sc(-n3nc(C)c(CCC(C)C)c3C)nc2C)c1,53%
13,COc1ccc(N2CCN(CCCNC(=O)c3c(C)nn(-c4ccc(F)cc4)c3-n3cccc3)CC2)cc1,71%
14,CC1CCN(CC(=O)O)CC1,99%
15,Cc1cc(C)cc(-n2c(SCC(=O)Nc3nnc(C)s3)nc3c([nH]c4ccccc43)c2=O)c1,68%
16,Cc1ccc(C)c(N2CCN(S(=O)(=O)c3ccc4c(c3)OCCO4)CC2)c1,76%
17,Cc1cccc(/C=N/NC(=O)c2ccccn2)c1O,5% (active)
18,O=C(Nc1ccccc1Cl)N1CCc2ccccc2C1,91%
19,COc1ccc(-c2c3c(=O)n(C)c(=O)n(C)c3c3n2-c2ccccc2NC3c2ccc(OC)cc2)cc1 (centres undefined),74%
20,CC(CN)(NS(=O)(=O)c1ccccc1)c1ccccc1 (centres undefined),84%
21,Cc1nnc(NC(=O)c2nc(S(=O)(=O)Cc3ccccc3)ncc2Cl)s1,48% (active)
22,Cc1ccc(Cn2c(CNS(=O)(=O)c3ccc(F)c(Cl)c3)nc3cccnc32)cc1,126%
23,CCN(C(=O)CCc1nc(-c2ccc(C)cc2)no1)c1cc(C)ccc1C,-4% (active)
24,O=C(Cn1nnc(-c2ccccc2NC(=O)c2cnccn2)n1)Nc1ccc2c(c1)OCCO2,105%
25,CCn1c2ccccc2c2cc(CN3CCN(Cc4ccc(Br)cc4)CC3)ccc21,-1% (active)
26,CCOC(=O)c1ccc(-n2c(CCC(=O)O)ccc2-c2ccc(Br)cc2)cc1,19% (active)

row,SMILES,survival
1,O=C(NCc1ccco1)C(c1ccco1)N(C(=O)Cn1nnc2ccccc21)c1ccccc1 (centres undefined),65%
2,N#CC(C#N)=Cc1ccc(-c2cccc(C(F)(F)F)c2)o1,114%
3,CCCN1C(=O)c2ccccc2NC1c1cc(OC)c(OC)c(OC)c1 (centres undefined),96%
4,Cc1ccc(-c2cc(NC(=O)C(C)Oc3ccccc3F)on2)cc1 (centres undefined),33% (active)
5,Cc1cccc(N2CCN(C(=O)C3CCN(c4ncnc5c4nc4n5CCCCC4)CC3)CC2C)c1 (centres undefined),6% (active)
6,CCn1cc(C(=O)Nc2ccc(C(C)C)cc2)c2cc(OC)c(OC)cc2c1=O,63%
7,COc1ccc(-c2cc(C(F)(F)F)n3nc(C(=O)Nc4cccc(Cl)c4Cl)cc3n2)cc1OC,123%
8,Cc1cc(=O)[nH]c2nnc(SCC(=O)Nc3cc(C(F)(F)F)ccc3Cl)n12,116%
9,Cc1cc2oc(C(=O)N(Cc3ccco3)Cc3ccccc3Cl)c(C)c2cc1C,43% (active)
10,CCCOc1ccc(NC(=O)CC2C(=O)N(c3ccc(C)cc3)C(=O)N2C2CCCC2)cc1 (centres undefined),67%
11,O=C(COc1ccccc1)NCCc1csc(-c2cccc(F)c2)n1,78%
12,O=S(=O)(c1ccc(Cl)cc1)c1nc(-c2cccs2)oc1N1CCCCC1,45% (active)
13,COc1ccc(C(=O)N2CC(C)CC(C)C2)cc1 (centres undefined),98%
14,Nc1nc(N)c(S(=O)(=O)c2ccccc2)c(Nc2ccc(Br)cc2)n1,44% (active)
15,O=C1CCCc2c1cc(C(=O)N1CCOCC1)c(=O)n2-c1ccccc1,69%
16,COc1cc2cc(CN(Cc3ccc4c(c3)OCO4)C(=O)NCc3ccccc3)c(=O)[nH]c2cc1OC,102%
17,COc1cc(-c2cc(OC)c3c(C)oc(C)c3c(=O)c2)ccc1OC(=O)c1ccc(C)cc1,88%
18,COc1ccc(NC(=O)Cn2c(=O)n(CCC(=O)NCC3CCCO3)c(=O)c3cc(OC)c(OC)cc32)cc1 (centres undefined),72%
19,CCOc1ccc(NC(=O)Cn2cc(C(=O)c3ccccc3)c(=O)c3cc4c(cc32)OCCO4)cc1,73%
20,Cc1ccc(S(=O)(=O)c2nc(-c3cccc(Cl)c3)oc2NCc2ccccc2)cc1,168%
21,O=C(Nc1ccc2oc(-c3ccc4ccccc4c3)nc2c1)c1ccc(Cl)c(Cl)c1,83%
22,COc1cc2c(C(=O)Nc3cc(OC)c(OC)c(OC)c3)cn(C)c(=O)c2cc1OC,63%
23,COc1ccc2oc(=O)cc(CN3CCN(C(=O)c4ccccc4F)CC3)c2c1,36% (active)
24,CCN(c1cccc(C)c1)c1ncnc2c1cnn2-c1cccc(Cl)c1,70%
25,CCc1ccc(CNC(=O)c2ccc(-n3c(C)cc4c3CCC(C)C4)cc2)cc1 (centres undefined),123%
26,Cc1ccc(CCNC(=O)C(CC(C)C)NS(=O)(=O)c2ccc3c(c2)oc(=O)n3C)cc1 (centres undefined),93%

row,SMILES,survival
1,CCOc1cc(-c2ccc(OC(=O)c3ccc(Cl)cc3)c(OC)c2)cc(=O)c2c(C)oc(C)c12,80%
2,O=C(Nc1cccc(-c2nc3ccccc3[nH]2)c1)c1c(F)cccc1F,37% (active)
3,COc1cccc(-c2nc(SCc3cc(=O)c4cc(Cl)ccc4[nH]3)n[nH]2)c1,94%
4,CCOC(=O)c1c(NC(=O)c2cc(-c3ccc(Br)cc3)on2)sc(C(C)=O)c1C,88%
5,Cc1ccc(S(=O)(=O)N(C)c2ccc3sc(C)nc3c2)cc1,91%
6,Cc1ccc(CCNC(=O)CCSCc2ccc(Cl)cc2)cc1,82%
7,O=C(CCn1cnc2ccccc2c1=O)NCc1ccccc1,109%
8,O=C(Nc1nc2n(n1)C(c1ccccc1)C=C(c1ccc(Cl)cc1)N2)c1ccco1 (centres undefined),42%
9,Cc1ccc(OCC(=O)Nc2cccc(OCc3cc(=O)n4cccc(C)c4n3)c2)cc1C,122%
10,O=C(CSc1nc(Nc2ccc(F)cc2)c2ccccc2n1)c1ccc(F)cc1,124%
11,CCOC(=O)Cn1c(=O)n(-c2ccccc2OC)c2nc(-c3ccc(C(C)C)cc3)nc(C(N)=O)c21,86%
12,Cc1ccc2cc3cc(C(=O)N4CCN(c5ccc(Cl)cc5)CC4)oc3nc2c1,85%
13,CCOC(=O)c1cc(OC(=O)c2cccc(F)c2)n(-c2ccccc2)n1,61%
14,O=C(Nc1ccccn1)C(=NO)C(=O)Nc1ccccn1,98%
15,CCc1ccc(CN(Cc2ccco2)C(=O)COc2ccc(Cl)cc2C)cc1,55%
16,CCN(CC)S(=O)(=O)c1ccc2c(c1)nc(CN(C)C(=O)c1cccc(Cl)c1)n2C,71%
17,CCOC(=O)c1cnc2c(ccc3ccccc32)c1Nc1ccc(C(C)=O)cc1,1% (active)
18,COc1cccc(NC(=O)Nc2ccc3snnc3c2)c1,68%
19,CSc1nc2sc3c(c2c(=O)n1-c1ccccc1C)CCCC3,97%
20,CN(C)c1ccc(CNC(=O)C2CCCN(S(=O)(=O)c3ccc4c(ccn4C)c3)C2)cc1 (centres undefined),83%
21,CC(=O)ONC(=Nc1ccccc1C)c1nonc1N,101%
22,CCOC(=O)c1ccc(NC(=O)c2c(NC(C)=O)sc3c2CCC(C)C3)cc1 (centres undefined),47%
23,Cn1c(-n2cccc2)c(-c2c(-c3ccc(F)cc3)[nH]c3c2c(=O)[nH]c(=O)n3C)c(=O)[nH]c1=O,55%
24,CCOC(=O)c1ccc(Nc2cc(-c3ccccc3)nc(C)n2)cc1,50%
25,CCc1cccc(C)c1NC(=O)C1CCN(S(=O)(=O)Cc2ccccc2)CC1,84%
26,Cc1cccc(Cn2cc(S(=O)(=O)c3cccc(Cl)c3)c(=O)c3cc(F)c(N4CCOCC4)cc32)c1,85%
